Assay outcomes from PubChem.
These entries were drawn from the full list.
aSyn UTR act – Activators via SNCA 5'UTR binding, MLPCN. AID 1814. alpha-synuclein 5'UTR reporter, activators screen. 300,000 compounds, 7.1% hits. activity score, % (tested at 7.5 µM), hits read low; in the data active means activity score below about -60%
Active calls of the source: *.

SMILES | aSyn UTR act
COc1cc(CNCCO)ccc1OCC(=O)Nc1ccc(Br)cc1 | -69*
Fc1ccc(-c2nnn(Cc3ccccc3Cl)n2)cc1 | -69*
Cc1cc(C)nc(N/N=C/c2sccc2C)n1 | -82*
C/C(=N\NC(=O)c1c(Cl)cnn1C)c1cccc(NC(=O)COc2ccccc2)c1 | -88*
Cc1nc(NC(=O)c2ccco2)sc1-c1csc(Nc2ccc(Cl)cc2)n1 | -70*
Cc1cccc(CC(=O)NCC2CCCCC2)c1 | -71*
Cc1ccc(C(=O)N/N=C\c2sccc2C)cn1 | -75*
O=C(/C=C/c1ccco1)NC(=S)Nc1nc(-c2ccc3ccccc3c2)cs1 | -94*
COc1ccccc1N1CCN(C(=O)CSc2ncccc2-c2nc3ccccc3[nH]2)CC1 | -68*
O=C(CSc1nc2ccsc2c(=O)n1NC(=O)c1ccccc1)Nc1nccs1 | -82*
CSc1cccc(NC(=O)c2c(Cl)cnn2C)c1 | -89*
COc1ccc(N2C(=O)CC(Sc3nc(C)cc(C)c3C#N)C2=O)cc1 (stereo unspecified) | -87*
O=C(Nc1nnc(SCc2ccccc2F)s1)C1=COCCO1 | -117*
O=C(OC1CCCCC1)c1cc2ccccc2oc1=O | -109*
O=C(NCCC1CCCCN1S(=O)(=O)c1ccc(Cl)cc1)C(=O)NCc1ccncc1 (stereo unspecified) | 62
Cc1ccc(C(=O)Nc2ccc(Cl)cc2C(F)(F)F)c(Cl)c1 | -101*
COc1ccc2cnn(-c3ccc(C)cc3)c(=O)c2c1OC | -115*
CC(C)(C)c1ccc(S(=O)(=O)CCc2ccccn2)cc1 | -96*
CC(C)Oc1ccc(/C=N/NC(N)=S)cc1 | -116*
COc1ccc(C(=O)/C=C/C(=O)N(CC(=O)NCCC(C)C)Cc2cccs2)c(O)c1 | 61
COc1ccc2c(n1)Sc1nc3ccccc3nc1N2 | -136*
COc1ccc(/C=C/C(=O)c2ccc([N+](=O)[O-])o2)cc1OC | 61
CCOc1ccc2[nH]c3ncccc3c(=O)c2c1 | -139*
CCN(CC(=O)Nc1ccc2c(c1)OCCO2)C(=O)c1ccc(C(F)(F)F)cc1 | -62*
COc1ccc(/C=N/Nc2nncc3ccccc23)cc1 | 67
SMILES | aSyn UTR act
Cc1ccc(C)c(OCCn2cc(/C=C(\C#N)C(=O)NCc3ccco3)c3ccccc32)c1 | 52
CCc1cc(C(=O)Nc2ccccc2)cs1 | -134*
CCOC(=O)c1cccc(S(=O)(=O)N(CCO)Cc2cc3cc(OC)c(OC)cc3[nH]c2=O)c1 | -72*
Cc1ccc(NC(=S)NC2CCCCC2)cc1S(=O)(=O)N(C)C | -65*
O=C(Cc1cccc2ccccc12)Nc1ccc2c(c1)C(=O)NC2=O | -65*
COc1cccc(Nc2nc3ccc(OC)cc3s2)c1 | -168*
Cc1c(C(=O)OC2CCC(C)CC2)[nH]c2c1C(=O)CCC2 (stereo unspecified) | -79*
N#CC1=C(N)Oc2ccc3ccccc3c2C1c1cccnc1 (stereo unspecified) | 54
c1ccc(-c2cnnc(-c3ccccn3)n2)cc1 | -133*
O=C(/C=C/Nc1ccc(F)c(F)c1)c1cccs1 | -374*
Cn1c(C(=O)Nc2ccc3c(c2)OCO3)cc2sccc21 | -245*
Cc1sc(NC(=S)NC(=O)c2ccco2)c(C(N)=O)c1C | -92*
O=C(Nc1ccc(N2CCOCC2)c(Cl)c1)c1cc(F)c(F)cc1Cl | -64*
CN(C)S(=O)(=O)c1ccc(C(=O)NCCOc2ccc(F)cc2)cc1 | -99*
Cn1c(CNc2nc3ccccc3n2C)nc2ccccc21 | -81*
COc1ccc2occ(C(=O)c3ccccc3)c2c1 | -133*
Cc1cc(C)n(-c2ccc(C(=O)Nc3ccc4c(c3)OCCO4)cc2)n1 | -101*
CC(=O)c1sc(NC(=O)c2cc(=O)c3ccccc3o2)nc1C | -81*
CCOc1cccc(/C=C2\NC(=S)N(c3ccccc3)C2=O)c1O | -148*
N#Cc1ccc(-c2cn3c(n2)SCC3)cc1 | -144*
CCOC(=O)C1(Cc2cccc(OC)c2)CCN(Cc2cccc(OCC)c2O)CC1 | -69*
CC(C)(C)SCCNC(=O)CSc1ccccc1 | -72*
CN(C)c1cccc(C(=O)NNC(=S)NC2CCCC2)c1 | -64*
Cc1csc(NC(=O)c2ccc(N3CCCC3=O)cc2)n1 | 101
O=C1/C(=C/Nc2ccc3c(c2)OCO3)CCc2ccccc21 | 96
SMILES | aSyn UTR act
C/C(CC(=O)Nc1ccc2c(c1)OCCO2)=N\NC(=O)c1ccccn1 | -143*
COc1cccc(/C=C/c2ccccn2)c1O | -98*
Fc1ccc(OCc2nc(-c3ccc(Br)o3)no2)c(F)c1 | -77*
CCCCNS(=O)(=O)c1ccc(NC(=O)c2cccs2)cc1 | -66*
Cc1ccccc1OCCC(=O)Nc1ccc2c(C)cc(=O)oc2c1 | -64*
Clc1ccc(N=C2SCC3CCCCN23)cc1 (stereo unspecified) | -145*
CCc1ccc(/C=N/NC(=O)c2cc(-c3ccncc3)nc3ccccc23)s1 | 83
CCOc1ccc(NC(=O)CCC(=O)NNC(=O)COc2ccc(C)cc2Br)cc1 | -77*
COc1ccccc1NC(=O)c1ccc2nsnc2c1 | -112*
Cc1ccc(-c2nnc(-c3ccccc3)o2)cc1 | -77*
O=C(Nc1ccc2ccccc2n1)c1ccccc1Cl | -71*
Cc1ccc(NC(=O)c2ccc(OC(F)(F)F)cc2)cc1S(=O)(=O)N(C)C | -76*
O=C(COc1ccccc1Cl)Nc1ccc2oc(=O)ccc2c1 | -72*
CCN1C(=S)SC(=O)C1=C1C=C(C)N(Cc2ccco2)C(C)=C1 | -132*
CC(C)COc1ccc(C(=O)Nc2ccccc2[N+](=O)[O-])cc1 | -212*
Cc1nc(-c2ccc(S(=O)(=O)Oc3ccccc3Cl)s2)cs1 | -68*
O=C(N/N=C/C=C/c1ccco1)c1ccccc1Cl | -107*
O=C(Nc1cc2c(cc1Br)OCCO2)c1ccco1 | -101*
c1ccc(-n2cnnc2SCc2nc3ccccc3s2)cc1 | -146*
O=C1OC(c2ccc3c(c2)OCO3)N(C(=O)c2ccc(Cl)c(Cl)c2)c2ccccc21 (stereo unspecified) | -91*
COc1ccccc1OCC(=O)N/N=C1\CCc2ccccc21 | -143*
CCOC(=O)c1cccc(NC(=O)c2cc3ccccc3o2)c1 | -110*
O=C(Nc1ccccn1)c1ccc(Br)c(S(=O)(=O)N2CCCC2)c1 | -65*
Cc1c(NC(=S)NC(=O)Cc2ccccc2)cccc1C(=O)O | -79*
O=C(/C=C/Nc1ccc(F)cc1Br)c1ccccc1 | 70
SMILES | aSyn UTR act
Cc1ccc(NC(=S)Nc2ccc(Br)cc2)cc1 | -86*
CCc1ccc(C2C(=O)c3ccccc3C2=O)cc1 | -74*
CN(C)c1ccc(N=Nc2ccccc2C(=O)OCC(=O)N(C)C2CCCCC2)cc1 | -135*
O=C(N/N=C/c1cccc([N+](=O)[O-])c1)c1cccs1 | -84*
COC(=O)CCN1CCc2cc(N=Nc3ccc([N+](=O)[O-])cc3)ccc21 | -96*
Cc1cccnc1Nc1nc(-c2ccc(F)cc2)cs1 | -226*
Cc1cccc(-n2c(N)c(C(=O)NCCN3CCOCC3)c3nc4ccccc4nc32)c1 | -83*
O=C(C1CCCCN1S(=O)(=O)c1ccccc1[N+](=O)[O-])N1CCCC1 (stereo unspecified) | -62*
Cc1ccc(-c2nc(NCc3ccco3)n(S(C)(=O)=O)n2)cc1 | -72*
CC(=O)N(Cc1ccco1)c1nc(C(=O)Nc2ccc(Cl)cc2)c(C)s1 | -105*
Cc1cccc(N=C2NN=C(c3ccc4c(c3)OCCO4)CS2)c1 | -140*
Cc1sc(NC(=O)c2sc3nc4c(C)cccc4cc3c2N)c(C#N)c1C | -119*
